Values joined by “and” are separate entries in the source; they are usually repeats but may differ in a detail not shown here. Equal values may be shown once. The panel holds about 83,000 compounds, 20% with a hit somewhere; the sample as a whole holds those more often.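 Note: values are percent growth. 100 is the growth of untreated cells, values between 100 and 0 indicate rising inhibition; between -100 and 0 indicates cell death.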 Active and inactive are the calls of the source. How the source made its calls: active means growth percent below 10; inactive means the rest.

In PubChem BioAssay (NCI) one finds growth data, which are given here for 16 molecules.

Some test systems named below: HT29 colon; SNB-75 CNS; SNB-19 CNS; U251 CNS; PC-3 prostate; SK-MEL-5 melanoma; UACC-62 melanoma; LOX IMVI melanoma; SK-MEL-28 melanoma; SK-MEL-2 melanoma; EKVX NSCLC; SN12C renal; UO-31 renal; TK-10 renal; ACHN renal; CAKI-1 renal; A498 renal; CCRF-CEM leukemia; HCT-15 colon; HL-60(TB) leukemia.
Assay in all cases: NCI-60 one-dose screen, 48 h (100 = growth as untreated, 0 = no growth, -100 = all killed)
What all share (settings): 10 µM unless noted

Take `COC12CC3C4=CCOC5CC(=O)N6c7ccccc7C1(CCN2C4)C6C53` (stereo not drawn): the growth in the assay on HT29 colon was 100% (inactive); in the assay on SNB-75 CNS it was 70.1% (inactive); in the assay with SNB-19 CNS, 116% (inactive); with U251 CNS it was 93.2% (inactive); in the assay with PC-3 prostate, 105% (inactive); in the assay on SK-MEL-5 melanoma it was 110% (inactive). Further, the growth with UACC-62 melanoma is 104% (inactive); in the assay on LOX IMVI melanoma it was 96.9% (inactive); with SK-MEL-28 melanoma it was 109% (inactive); in the assay with SK-MEL-2 melanoma it was 108% (inactive); in the assay on EKVX NSCLC it was 117% (inactive); in the assay on SN12C renal, 119% (inactive). The growth with UO-31 renal is 92.7% (inactive); in the assay on TK-10 renal, 100% (inactive); in the assay with ACHN renal it was 113% (inactive); with CAKI-1 renal, 102% (inactive); in the assay with A498 renal, 94.6% (inactive); in the assay with CCRF-CEM leukemia, 99.7% (inactive).
As for `C[C@]12CC[C@H](O)C[C@@H]1CC[C@@H]1[C@@H]2CC[C@]2(C)OC(=O)CC[C@@H]12`, the growth in the assay with HCT-15 colon was 95.2% (inactive); in the assay with HT29 colon it was 79.6% (inactive); in the assay on U251 CNS, 86.9% (inactive); with PC-3 prostate, 92.5% (inactive); with SK-MEL-5 melanoma, 101% (inactive); in the assay with UACC-62 melanoma, 93.5% (inactive). Besides, the growth in the assay with LOX IMVI melanoma was 97.9% (inactive); in the assay with SK-MEL-28 melanoma, 105% (inactive); in the assay on SK-MEL-2 melanoma, 108% (inactive); in the assay with EKVX NSCLC, 89% (inactive); with SN12C renal, 96.8% (inactive); in the assay on TK-10 renal, 97.5% (inactive). Also, the growth in the assay on ACHN renal was 107% (inactive); in the assay with CAKI-1 renal, 92.8% (inactive); with A498 renal, 109% (inactive); in the assay on HL-60(TB) leukemia it was 94.4% (inactive); in the assay on CCRF-CEM leukemia, 114% (inactive).
As to `CC1(C)N=C(N)N=C(N)N1c1ccc(CCC(=O)Nc2ccc(S(=O)(=O)F)cc2)cc1`, the growth in the assay with HCT-15 colon was 46.2% (inactive); in the assay on HT29 colon it was 9.44% (active); in the assay on PC-3 prostate it was 20.2% (inactive); with SK-MEL-5 melanoma it was 34.8% (inactive); in the assay on UACC-62 melanoma, 26.2% (inactive); in the assay with LOX IMVI melanoma, 15.8% (inactive). In addition, the growth was 52% (inactive) with SK-MEL-28 melanoma; 50.4% (inactive) with SK-MEL-2 melanoma; 33.4% (inactive) with SN12C renal; 24.3% (inactive) in the assay with TK-10 renal; 64.5% (inactive) with ACHN renal; 28.8% (inactive) with CAKI-1 renal. The figures for the growth in the assay with A498 renal and in the assay with HL-60(TB) leukemia were 60.3% (inactive) and 18.8% (inactive), respectively.
Consider `O=NN(c1ccccc1)c1ccccc1`, for which the growth was 119% (inactive) in the assay with HT29 colon; 101% (inactive) in the assay with SNB-75 CNS; 106% (inactive) in the assay with SNB-19 CNS; 99.2% (inactive) in the assay on U251 CNS; 98% (inactive) in the assay on PC-3 prostate; 98.6% (inactive) in the assay on SK-MEL-5 melanoma. Besides, the growth is 95.4% (inactive) in the assay with UACC-62 melanoma; 100% (inactive) in the assay with LOX IMVI melanoma; 114% (inactive) with SK-MEL-28 melanoma; 105% (inactive) in the assay on SK-MEL-2 melanoma; 98.1% (inactive) with SN12C renal; 96% (inactive) in the assay on UO-31 renal. The growth with TK-10 renal is 103% (inactive); in the assay with ACHN renal, 118% (inactive); in the assay on CAKI-1 renal, 102% (inactive); with A498 renal, 101% (inactive); in the assay with CCRF-CEM leukemia, 98.9% (inactive).
Regarding `COc1ccc(CN)cc1OC`, the growth is 107% (inactive) in the assay on HT29 colon; 113% (inactive) and 93.3% (inactive) in the assay on SNB-75 CNS; 104% (inactive) and 103% (inactive) in the assay on SNB-19 CNS; 112% (inactive) and 97.6% (inactive) in the assay with U251 CNS; 106% (inactive) and 93.5% (inactive) in the assay on PC-3 prostate; 115% (inactive) with SK-MEL-5 melanoma. Besides, the growth in the assay with UACC-62 melanoma is 111% (inactive) and 100% (inactive); in the assay on LOX IMVI melanoma it was 98.2% (inactive) and 94.2% (inactive); with SK-MEL-28 melanoma, 110% (inactive) and 116% (inactive); in the assay with SK-MEL-2 melanoma, 112% (inactive); with EKVX NSCLC, 121% (inactive); with SN12C renal, 98.7% (inactive) and 98.1% (inactive). Moreover, the growth with TK-10 renal is 127% (inactive) and 115% (inactive); in the assay on ACHN renal it was 103% (inactive) and 95.9% (inactive); with CAKI-1 renal, 101% (inactive); with HL-60(TB) leukemia, 98% (inactive); in the assay with CCRF-CEM leukemia, 116% (inactive) and 97.7% (inactive).
On to `Cc1c2ccncc2c(C)c2c1[nH]c1ccccc12`, for which the growth with HT29 colon was 2% (active); in the assay with SNB-75 CNS, -89% (active); in the assay on SNB-19 CNS it was -84.8% (active); with U251 CNS, -82.2% (active); in the assay with SK-MEL-5 melanoma it was -97.7% (active); with UACC-62 melanoma it was 56.5% (inactive). The growth with LOX IMVI melanoma was -77.6% (active); in the assay with SK-MEL-28 melanoma it was -96.7% (active); with SK-MEL-2 melanoma it was -85.8% (active); in the assay with EKVX NSCLC, -21.8% (active); in the assay on SN12C renal, -75.8% (active); in the assay on UO-31 renal, -82.1% (active). Besides, the growth in the assay with TK-10 renal is -81.3% (active); with ACHN renal, -92.3% (active); in the assay with CAKI-1 renal it was -90.7% (active); with A498 renal, -94.8% (active); with HL-60(TB) leukemia, -45.1% (active).
For the molecule `CC(C)CCC1C(=O)NC(=O)NC1=O`, the growth in the assay with HT29 colon is 98.4% (inactive); in the assay on SNB-75 CNS, 104% (inactive); in the assay with SNB-19 CNS it was 115% (inactive); with U251 CNS, 97.6% (inactive); in the assay on PC-3 prostate it was 98% (inactive); in the assay with SK-MEL-5 melanoma it was 103% (inactive). For the same molecule, the growth with UACC-62 melanoma was 96.7% (inactive); with LOX IMVI melanoma, 104% (inactive); in the assay on SK-MEL-2 melanoma, 81.8% (inactive); in the assay on EKVX NSCLC, 96.1% (inactive); with SN12C renal, 96.3% (inactive); in the assay with UO-31 renal it was 86.9% (inactive). For the same molecule, the growth with TK-10 renal is 84.5% (inactive); in the assay with ACHN renal, 100% (inactive); in the assay on CAKI-1 renal, 102% (inactive); in the assay on A498 renal, 86.6% (inactive); in the assay with HL-60(TB) leukemia, 99.7% (inactive).
With `O=C1C(=C(O)c2ccccc2)C(=O)c2ccccc21`, the growth with HL-60(TB) leukemia was 97.6% (inactive).
Regarding `CCOC(=O)C1C(c2ccco2)C2(C#N)C(=N)OC1(C)C2(C#N)C#N` (stereo not drawn), the growth with UACC-62 melanoma is 62% [100 µM] (inactive) and 20.8% [100 µM] (inactive); with TK-10 renal, 83.8% [100 µM] (inactive) and 19.2% [100 µM] (inactive).
With `C[N+]1(C)CCCC1c1cccnc1` (stereo not drawn), the growth with HT29 colon is 102% (inactive); with SNB-75 CNS it was 98% (inactive); with SNB-19 CNS it was 105% (inactive); with U251 CNS it was 94% (inactive); in the assay with PC-3 prostate, 97.6% (inactive); in the assay with SK-MEL-5 melanoma, 95.4% (inactive). The growth with UACC-62 melanoma was 102% (inactive); in the assay on LOX IMVI melanoma, 100% (inactive); with SK-MEL-2 melanoma, 112% (inactive); in the assay with SN12C renal it was 99.8% (inactive); in the assay with UO-31 renal, 99.7% (inactive); in the assay with TK-10 renal it was 111% (inactive). Further, the growth in the assay with ACHN renal was 114% (inactive); in the assay on CAKI-1 renal, 98.2% (inactive); in the assay on CCRF-CEM leukemia, 97.6% (inactive).
`c1ccc2nc(-c3ccc4ccccc4n3)ccc2c1`: the growth in the assay with HL-60(TB) leukemia was 101% (inactive).
In the case of `CN(N)/N=N/c1nc[nH]c1[N+](=O)[O-]`, the growth is 21.2% [100 µM] (inactive) and -39.8% [100 µM] (active) in the assay with UACC-62 melanoma; 79.1% [100 µM] (inactive) and 9.85% [100 µM] (active) with TK-10 renal.
With `O=S(=O)(O)c1ccc(Cl)cc1`, the growth with HL-60(TB) leukemia is 89.1% (inactive).
On to `CCOC(=O)c1c(SC)nc(-c2ccc(Cl)cc2)sc1=N`, for which the growth with UACC-62 melanoma is 5.48% [100 µM] (active) and 7.26% [100 µM] (active); with TK-10 renal it was 6.59% [100 µM] (active) and 15.8% [100 µM] (inactive).
For `COC(=O)CCP(CCC(=O)OC)c1ccccc1`, the growth was 106% (inactive) in the assay on HT29 colon; 99.3% (inactive) in the assay on U251 CNS; 99.9% (inactive) in the assay with PC-3 prostate; 103% (inactive) in the assay with SK-MEL-5 melanoma; 97.9% (inactive) with UACC-62 melanoma; 100% (inactive) in the assay with LOX IMVI melanoma. The growth in the assay with SK-MEL-28 melanoma is 103% (inactive); in the assay on SK-MEL-2 melanoma, 110% (inactive); in the assay with EKVX NSCLC it was 93.9% (inactive); in the assay on SN12C renal, 99.5% (inactive); in the assay on TK-10 renal, 109% (inactive); in the assay with ACHN renal, 108% (inactive). Further, the growth was 94.6% (inactive) in the assay with CAKI-1 renal, 123% (inactive) with A498 renal, 98.5% (inactive) in the assay on HL-60(TB) leukemia and 109% (inactive) with CCRF-CEM leukemia.
`CC1CCNC(C)C1` (stereo not drawn): the growth in the assay with HL-60(TB) leukemia was 113% (inactive).
